Results filed as inconclusive are left out. The source made the active and inactive calls. How the source made its calls: active means hit-call score of the fitted dose curve at least 0.9, where 1 is the maximum; inconclusive means response in the unintended direction; inactive means score below 0.9.
How the values were obtained:
[1] = TOX21_p53_BLA_p2_viability: Viability Assessment in the Tox21 HCT-116 p53 Agonism Beta-lactamase Assay, Phase 2 (AID 2283591);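 further: compound exposure lasted 16 h at 37 °C; actives lower the ATP signal meaning cytotoxicity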
Method in brief: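 HCT-116 p53-bla cells (4000/well) rested 5 h at 37C, then received compounds in DMSO (217-fold dilution) for 16 h at 37C, 5% CO2. After the CCF4 read, CellTiter-Glo was added; ATP luminescence was read after 30 min at room temperature.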

[2] = target: Cellular tumor antigen p53 (Homo sapiens) (UniProt P04637); assay: TOX21_p53_BLA_p2_ratio: Tox21 HCT-116 p53 Agonism Beta-lactamase Assay, Ratio, Phase 2 (AID 2283592)
Method in brief: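 HCT116 cells carrying a p53-responsive beta-lactamase reporter were plated, incubated 5 h at 37C, then dosed with compounds in DMSO (217-fold dilution) for 16 h. CCF4-AM substrate was added for 2 h at room temperature; the 460/530 nm emission ratio gave gain-of-signal activity relative to DMSO.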

[3] = TOX21_p53_BLA_p3_viability: Viability Assessment in the Tox21 HCT-116 p53 Agonism Beta-lactamase Assay, Phase 3 (AID 2283593);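 further: cells exposed to compound for 16 h before reading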
Method in brief: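 HCT-116 cells (4000/well) rested 5 h at 37C, then got DMSO compounds by pin tool (217-fold dilution) for 16 h at 37C, 5% CO2. After the bla read, CellTiter-Glo was added and luminescence read at 30 min, room temperature.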

[4] = target: Cellular tumor antigen p53 (Homo sapiens) (UniProt P04637); assay: TOX21_p53_BLA_p3_ratio: Tox21 HCT-116 p53 Agonism Beta-lactamase Assay, Ratio, Phase 3 (AID 2283596)
Method in brief: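 HCT116 p53-bla cells (4000/well) given compound in DMSO (217-fold dilution) after 5 h, incubated 16 h at 37C. CCF4-AM substrate 2 h at room temperature; 460/530 nm emission ratio, gain fitted against DMSO.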

[5] = TOX21_p53_BLA_p4_viability: Viability Assessment in the Tox21 HCT-116 p53 Agonism Beta-lactamase Assay, Phase 4 (AID 2283597);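 further: hits lower the luminescence signal meaning cytotoxicity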
Method in brief: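 HCT116 p53-bla cells (4000/well) rested 5 h at 37C, then received compounds in DMSO (217-fold dilution) for 16 h at 37C, 5% CO2. CellTiter-Glo was added after the CCF4-AM read, and luminescence was read after 30 min at room temperature.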

[6] = target: Cellular tumor antigen p53 (Homo sapiens) (UniProt P04637); assay: TOX21_p53_BLA_p5_ratio: Tox21 HCT-116 p53 Agonism Beta-lactamase Assay, Ratio, Phase 5 (AID 2283599)
Method in brief: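 HCT-116 cells carrying a p53-inducible beta-lactamase reporter were seeded at 4000 cells/well and dosed after 5 h with compound in DMSO (217-fold dilution). After 16 h at 37C, CCF4-AM substrate was added for 2 h, and the 460/530 nm emission ratio was scored as gain-of-signal versus DMSO.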

[7] = target: Cellular tumor antigen p53 (Homo sapiens) (UniProt P04637); assay: TOX21_p53_BLA_p4_ratio: Tox21 HCT-116 p53 Agonism Beta-lactamase Assay, Ratio, Phase 4 (AID 2283601)
Method in brief: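 HCT116 cells carrying an inducible beta-lactamase reporter were plated at 4000 cells/well, rested 5 h, then exposed to compounds in DMSO (217-fold dilution) for 16 h at 37C. CCF4-AM substrate was loaded 2 h at room temperature; 460/530 nm emission ratio scored gain-of-signal versus DMSO.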

Sequence of Cellular tumor antigen p53 (Homo sapiens) (P04637 whole entry, looked up): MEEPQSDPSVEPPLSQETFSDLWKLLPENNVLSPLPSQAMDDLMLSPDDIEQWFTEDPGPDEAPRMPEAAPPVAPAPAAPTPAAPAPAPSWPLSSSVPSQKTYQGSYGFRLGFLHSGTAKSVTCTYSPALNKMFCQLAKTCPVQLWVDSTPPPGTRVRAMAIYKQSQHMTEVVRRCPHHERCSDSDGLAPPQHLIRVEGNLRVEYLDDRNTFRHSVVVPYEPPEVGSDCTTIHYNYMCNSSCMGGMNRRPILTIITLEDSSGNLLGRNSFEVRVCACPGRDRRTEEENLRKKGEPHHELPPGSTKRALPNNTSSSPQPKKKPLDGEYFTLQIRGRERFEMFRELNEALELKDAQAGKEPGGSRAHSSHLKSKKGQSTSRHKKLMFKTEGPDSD

SMILES	outcome [1]	outcome [2]	outcome [3]	outcome [4]	outcome [5]	outcome [6]	outcome [7]	AC50 [1]	AC50 [2]	AC50 [5]	AC50 [7]	AC50 [4]	AC50 [6]
NNc1ccc(C(=O)O)cc1	inactive	inactive	inactive	inactive	inactive	inactive	inactive	–	–	–	–	–	–
CCc1cccc(N(C)C(N)=Nc2cccc3ccccc23)c1	inactive	inactive	inactive	inactive	inactive	inactive	inactive	–	–	–	–	–	–
CCCCCCCCCCCCCCCC(=O)OC[C@H](COP(=O)([O-])OCC[N+](C)(C)C)OC(=O)CCCCCCCCCCCCCCC	inactive	inactive	inactive	inactive	inactive	inactive	inactive	–	–	–	–	–	–
CC[C@H](C)COC(=O)/C=C/c1ccc(N=Cc2ccc(OC)cc2)cc1	–	–	inactive	inactive	–	inactive	–	43.5 µM (active)	87.2 µM (active)	46 µM (active)	84.4 µM (active)	–	–
C1CCN2C[C@@H]3C[C@@H](CN4CCCC[C@@H]34)[C@H]2C1	inactive	inactive	inactive	inactive	inactive	inactive	inactive	–	–	–	–	–	–
CCC(C(=O)OCCN(CC)CC)c1ccccc1 (stereo not given)	inactive	inactive	inactive	inactive	inactive	inactive	inactive	–	–	–	–	–	–
Cc1ccc(O)c(C(=O)c2ccccc2)c1	inactive	inactive	inactive	inactive	inactive	inactive	inactive	–	–	–	–	–	–
O=S(=O)(c1ccccc1)c1ccc(Cl)cc1	inactive	inactive	inactive	inactive	inactive	inactive	inactive	–	–	–	–	–	–
OC[C@@H](O)[C@H](O)[C@H](O)[C@@H](O)CO	inactive	inactive	inactive	inactive	inactive	inactive	inactive	–	–	–	–	–	–
O=C(CO)[C@@H](O)[C@H](O)[C@@H](O)C(=O)O	inactive	inactive	inactive	inactive	inactive	inactive	inactive	–	–	–	–	–	–
Cn1cc(NC(=O)c2cc(NC(=O)c3cc(NC=O)cn3C)cn2C)cc1C(=O)NCCC(=N)N	inactive	inactive	inactive	inactive	inactive	inactive	inactive	–	–	–	–	–	–
CC(C)COC(=O)COc1cc(Cl)c(Cl)cc1Cl	inactive	inactive	inactive	inactive	inactive	inactive	inactive	–	–	–	–	–	–
Nc1nc2[nH]cc(CCc3ccc(C(=O)N[C@@H](CCC(=O)O)C(=O)O)cc3)c2c(=O)[nH]1	inactive	inactive	inactive	inactive	inactive	inactive	inactive	–	–	–	–	–	–
COc1ccc(N)c(OC)c1	inactive	inactive	inactive	inactive	inactive	inactive	inactive	–	–	–	–	–	–
CN(C)C(=O)Oc1cccc([N+](C)(C)C)c1	inactive	inactive	inactive	inactive	inactive	inactive	inactive	–	–	–	–	–	–
CCCCC[C@H](O)/C=C/[C@@H]1[C@H]2C/C(=C/CCCC(=O)O)O[C@H]2C[C@H]1O	inactive	inactive	inactive	inactive	inactive	inactive	inactive	–	–	–	–	–	–
Cc1ncc(C[n+]2csc(CCOP(=O)(O)OP(=O)(O)O)c2C)c(N)n1	inactive	inactive	inactive	inactive	inactive	inactive	inactive	–	–	–	–	–	–
O=[N+]([O-])c1ccc(Oc2ccc(N=C=S)cc2)cc1	inactive	–	inactive	–	inactive	–	–	–	12.9 µM (active)	–	13.4 µM (active)	8.52 µM (active)	10.8 µM (active)
COc1cccc(O)c1O	inactive	inactive	inactive	inactive	inactive	inactive	inactive	–	–	–	–	–	–
Cc1cc(C)c(N)c(Cl)c1	inactive	inactive	inactive	inactive	inactive	inactive	inactive	–	–	–	–	–	–
C#C[C@]1(O)CC[C@H]2[C@@H]3CCC4=C/C(=N/O)CC[C@@H]4[C@H]3CC[C@@]21CC	inactive	inactive	inactive	inactive	–	inactive	inactive	–	–	38.1 µM (active)	–	–	–
Cn1cnc2c(F)c(Nc3ccc(Br)cc3Cl)c(C(=O)NOCCO)cc21	inactive	inactive	inactive	inactive	inactive	inactive	inactive	–	–	–	–	–	–
Cc1ccsc1/C=C/C1=NCCCN1C	inactive	inactive	inactive	inactive	inactive	inactive	inactive	–	–	–	–	–	–
CC1(C)Oc2ccc(C#N)cc2[C@@H](N2CCCC2=O)[C@@H]1O	inactive	inactive	inactive	inactive	inactive	inactive	inactive	–	–	–	–	–	–
COc1cc(C(=O)N2CCOCC2)cc(OC)c1OC	inactive	inactive	inactive	inactive	inactive	inactive	inactive	–	–	–	–	–	–

Reference: PubChem BioAssay (EPA / NIEHS)
